Source: the supplement of paper PMC12067926

How the values were obtained:
Test in all cases: relative growth (AUC of 72 h growth curve relative to DMSO control, dAUC) (ratio); higher = more growth (less inhibition), active = hit call of the paper
Details in all cases: 20 µM;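 active = growth AUC significantly below the DMSO wells by Dunnett test; inactive = the rest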
[1] = tested on: Prolinoborus 1 (Prolinoborus fasciculus)
Procedure, shortened: (§1)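 Whole sediment communities and bacterial isolates from Icelandic stream sediments and Silwood Park soil were brought to carrying capacity in Luria–Bertani medium. They were then diluted 1:100 into 96-well plates with each chemical at 20 µM in 1% DMSO, and A600 was recorded every hour for 72 h. The area under each growth curve, integrated by spline, was averaged across three biological replicates. This figure, divided by the mean of the DMSO controls, gives relative growth (dAUC).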

[2] = tested on: Pseudomonas 1 (Pseudomonas baetica)
Procedure, shortened: as §1

[3] = tested on: Pseudomonas 2 (Pseudomonas vancouverensis)
Procedure, shortened: as §1

[4] = tested on: Pseudomonas 3 (Pseudomonas mandelii)
Procedure, shortened: as §1

[5] = tested on: Pseudomonas 4 (Pseudomonas peli)
Procedure, shortened: as §1

[6] = tested on: Pseudomonas 5 (Pseudomonas baetica)
Procedure, shortened: as §1

[7] = tested on: Pseudomonas 6 (Pseudomonas sp.)
Procedure, shortened: as §1

[8] = tested on: Rhizobium 1 (Rhizobium herbae)
Procedure, shortened: as §1

[9] = tested on: Serratia 1 (Serratia sp. 2015-2462-01)
Procedure, shortened: as §1

[10] = tested on: Sphingomonas 2 (Sphingomonas sp.)
Procedure, shortened: as §1

Measured: relative growth

CC1(C)[C@H](/C=C(\Cl)C(F)(F)F)[C@@H]1C(=O)OC(C#N)c1cccc(Oc2ccccc2)c1 (stereo not given in full)
inactive: [1] 0.983 | [2] 1.07 | [3] 1.02 | [4] 1.05 | [5] 0.999 | [6] 1.08 | [7] 1.16 | [8] 1.28 | [9] 1.01 | [10] 0.868

CNC(=O)Oc1cccc(/N=C/N(C)C)c1
inactive: [1] 0.966 | [2] 1.04 | [3] 0.989 | [4] 1.1 | [5] 0.942 | [6] 1.07 | [7] 1.17 | [8] 0.99 | [9] 0.97 | [10] 1.05

CC(C)OC(=O)C(C(=O)OC(C)C)=C1SCCS1
inactive: [1] 0.947 | [2] 1.16 | [3] 0.995 | [4] 1.04 | [5] 0.947 | [6] 1.03 | [7] 1.09 | [8] 0.897 | [9] 0.96 | [10] 1.1

CC1(C)C(C=C(Cl)Cl)C1C(=O)OCc1cccc(Oc2ccccc2)c1 (stereo not given)
inactive: [1] 0.985 | [2] 1.13 | [3] 0.97 | [4] 1 | [5] 0.979 | [6] 1.05 | [7] 1.13 | [8] 0.958 | [9] 0.964 | [10] 1.02

CCN(CC)c1nc(C)cc(OP(=S)(OC)OC)n1
inactive: [1] 1.01 | [2] 1 | [3] 1 | [4] 1 | [5] 0.979 | [6] 0.988 | [7] 1.03 | [8] 1.05 | [9] 0.994 | [10] 0.839

COP(=S)(OC)Oc1nc(Cl)c(Cl)cc1Cl
inactive: [1] 1.04 | [2] 1.06 | [3] 1.08 | [4] 1.09 | [5] 1.03 | [6] 1.06 | [7] 1.12 | [8] 0.8 | [9] 0.998 | [10] 1.06

O=C(O)COc1ccc(Cl)cc1Cl
inactive: [1] 1.01 | [2] 0.923 | [3] 0.971 | [4] 1.04 | [5] 1.01 | [6] 0.997 | [7] 1.07 | [8] 1.03 | [9] 0.96 | [10] 1.04

CN/C(=N/CC1CCOC1)N[N+](=O)[O-] (stereo not given)
inactive: [1] 0.955 | [2] 0.963 | [3] 0.983 | [4] 1.03 | [5] 1.03 | [6] 0.992 | [7] 1.06 | [8] 0.912 | [9] 1.01 | [10] 1.14

COP(=S)(OC)SCN1C(=O)c2ccccc2C1=O
inactive: [1] 1.08 | [2] 0.986 | [3] 0.981 | [4] 0.971 | [5] 0.962 | [6] 1.03 | [7] 1.12 | [8] 0.943 | [9] 0.972 | [10] 1.01

CCCCc1c(C)nc(NCC)nc1OS(=O)(=O)N(C)C
inactive: [1] 1.04 | [2] 1.06 | [3] 0.978 | [4] 1.02 | [5] 0.97 | [6] 0.981 | [7] 1 | [8] 1.05 | [9] 0.96 | [10] 0.969

CNC(=O)c1cc(Cl)cc(C)c1NC(=O)c1cc(Br)nn1-c1ncccc1Cl
inactive: [1] 0.997 | [2] 0.975 | [3] 0.996 | [4] 0.958 | [5] 1.01 | [6] 0.958 | [7] 0.922 | [8] 0.944 | [9] 1.04 | [10] 1.06

O=[N+]([O-])/N=C1\NCCN1Cc1ccc(Cl)nc1
inactive: [1] 0.987 | [2] 0.857 | [3] 0.973 | [4] 1.04 | [5] 1.01 | [6] 0.978 | [7] 0.932 | [8] 0.991 | [9] 0.968 | [10] 0.979

CC(C)N(C)S(=O)(=O)NC(=O)c1cc(-n2c(=O)cc(C(F)(F)F)n(C)c2=O)c(F)cc1Cl
inactive: [1] 0.979 | [2] 1.01 | [3] 1.02 | [4] 1.04 | [5] 1.02 | [6] 1.06 | [7] 1.07 | [8] 1.05 | [9] 0.977 | [10] 1.07

Oc1ccc(Cl)cc1Cc1cc(Cl)ccc1O
inactive: [2] 0.805 | [7] 0.922
active: [1] 0.0645 | [3] 0.755 | [4] 0.8 | [5] 0.674 | [6] 0.817 | [8] 0.0117 | [9] 0.46 | [10] 0.0145

O=C(NCCc1ncc(C(F)(F)F)cc1Cl)c1ccccc1C(F)(F)F
inactive: [1] 0.967 | [2] 1.08 | [3] 0.981 | [4] 1.07 | [5] 0.964 | [6] 0.99 | [7] 1.05 | [8] 0.94 | [9] 0.971 | [10] 1.02

CC(C1CC1)C(O)(Cn1cncn1)c1ccc(Cl)cc1 (stereo not given)
active: [2] 0.624
inactive: [1] 0.901 | [3] 0.955 | [4] 0.971 | [5] 0.991 | [6] 0.986 | [7] 1.03 | [8] 0.947 | [9] 1 | [10] 1.13

CCCCCCCCCCCCNC(=N)N
inactive: [2] 1.05 | [3] 0.94 | [4] 0.902 | [6] 0.904 | [7] 0.922
active: [1] 0.00813 | [5] 0.847 | [8] 0.00569 | [9] 0.00141 | [10] 0.00501

COCc1cnc(C2=NC(C)(C(C)C)C(=O)N2)c(C(=O)O)c1 (stereo not given)
inactive: [1] 1.08 | [2] 0.958 | [3] 0.98 | [4] 0.992 | [5] 0.974 | [6] 0.972 | [7] 1.01 | [8] 0.972 | [9] 1.03 | [10] 0.982

CNC(=O)/C=C(\C)OP(=O)(OC)OC
inactive: [1] 0.971 | [2] 1.05 | [3] 0.988 | [4] 1.03 | [5] 0.964 | [6] 0.96 | [7] 0.989 | [8] 1.09 | [9] 0.937 | [10] 0.926

O=C(NC(=O)c1c(F)cccc1F)Nc1ccc(Cl)cc1
inactive: [1] 0.965 | [2] 1.06 | [3] 1.01 | [4] 1.04 | [5] 1.02 | [6] 1.01 | [7] 1.05 | [8] 1.06 | [9] 0.988 | [10] 1.02

O=C(Nc1ccc(F)cc1F)c1cccnc1Oc1cccc(C(F)(F)F)c1
inactive: [1] 1.03 | [2] 1.09 | [3] 1.01 | [4] 1.05 | [5] 1.01 | [6] 1.06 | [7] 1.13 | [8] 0.66 | [9] 1.02 | [10] 1.16

N#CC(CCc1ccc(Cl)cc1)(Cn1cncn1)c1ccccc1 (stereo not given)
inactive: [1] 0.902 | [2] 0.999 | [3] 0.921 | [4] 0.992 | [5] 0.934 | [6] 0.932 | [7] 0.909 | [8] 0.947 | [9] 0.921 | [10] 1.08

Cc1ccc(/N=C/N(C)/C=N/c2ccc(C)cc2C)c(C)c1
inactive: [1] 0.978 | [2] 1.05 | [3] 0.973 | [4] 1.1 | [5] 0.967 | [6] 1.01 | [7] 1.11 | [8] 1.06 | [9] 0.946 | [10] 1.04

C#CCN1C(=O)COc2cc(F)c(N3C(=O)C4=C(CCCC4)C3=O)cc21
inactive: [1] 0.972 | [2] 1.1 | [3] 1 | [4] 1.04 | [5] 0.985 | [6] 1.05 | [7] 1.05 | [8] 0.908 | [9] 0.938 | [10] 0.959

CCCSP(=O)(OCC)Oc1ccc(Br)cc1Cl (stereo not given)
inactive: [1] 1.01 | [2] 1.12 | [3] 1.08 | [4] 1.1 | [5] 0.975 | [6] 1.01 | [7] 1.04 | [8] 0.931 | [9] 0.955 | [10] 1.09

COC(=O)N(OC)c1ccccc1COc1ccn(-c2ccc(Cl)cc2)n1
inactive: [1] 1.01 | [2] 1.13 | [3] 1.04 | [4] 1.03 | [5] 1 | [6] 1.02 | [7] 1.15 | [8] 0.863 | [9] 0.984 | [10] 1.05
